Compounds without any hit were thinned out: in the full panel of roughly 83,000, 20% have a hit.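 Note: values are percent growth. 100 is the growth of untreated cells, values between 100 and 0 indicate rising inhibition; between -100 and 0 indicates cell death.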 Values without a mark were called inactive. Calls of active or inactive are those of the source. How the source made its calls: active means growth percent below 10; inactive means the rest.

Test systems include SK-MEL-2 melanoma; EKVX NSCLC; SN12C renal; UO-31 renal; TK-10 renal; ACHN renal; CAKI-1 renal; A498 renal; CCRF-CEM leukemia; MOLT-4 leukemia; SR leukemia; RPMI-8226 leukemia; OVCAR-8 ovarian; OVCAR-5 ovarian; OVCAR-4 ovarian; SK-OV-3 ovarian; IGROV1 ovarian; OVCAR-3 ovarian; HS 578T breast; NCI/ADR-RES ovarian.
Assay in all cases: NCI-60 one-dose screen, 48 h (100 = growth as untreated, 0 = no growth, -100 = all killed)
What all share (settings): 10 µM unless noted

Turning to `N#C/C(=C1/C(=O)Nc2ccccc21)c1nnc(NC(=O)c2ccc(-n3c(=O)[nH]c4ccccc4c3=O)cc2)s1`, the growth was 57.7% in the assay on SK-MEL-2 melanoma; 38.9% in the assay with EKVX NSCLC; 33.1% in the assay with SN12C renal; 29.5% with UO-31 renal; 84.3% with TK-10 renal; 28.2% with ACHN renal. In addition, the growth in the assay with CAKI-1 renal is 49.2%; in the assay on A498 renal, 133%; in the assay on CCRF-CEM leukemia, 7.74% (active); with MOLT-4 leukemia, 0.108% (active); with SR leukemia, 17%; in the assay with RPMI-8226 leukemia, 11.5%. For the same molecule, the growth was 40.2% with OVCAR-8 ovarian; 63.5% with OVCAR-5 ovarian; 31.2% in the assay on OVCAR-4 ovarian; 75.1% with SK-OV-3 ovarian; 38.7% in the assay on IGROV1 ovarian; 25.6% with OVCAR-3 ovarian. For the same molecule, the figures for the growth with HS 578T breast and in the assay with NCI/ADR-RES ovarian were 55.6% and 22.9%, respectively.

In the case of `N/C(=N\c1nc2ccccc2s1)NC(=O)Nc1ccccc1F`, the growth in the assay on SK-MEL-2 melanoma is 11%; in the assay on EKVX NSCLC it was 37%; with SN12C renal, 26.4%; in the assay on UO-31 renal, 34.3%; with TK-10 renal, 38.4%; in the assay on ACHN renal, 47.8%. In addition, the growth in the assay with CAKI-1 renal is 18.6%; in the assay with A498 renal, 78.4%; with CCRF-CEM leukemia, 5.96% (active); in the assay on MOLT-4 leukemia, 21.1%; with SR leukemia it was 20.8%; with RPMI-8226 leukemia, 15.8%. Also, the growth is 10.6% with OVCAR-8 ovarian; 31.4% in the assay on OVCAR-5 ovarian; 49.6% in the assay on OVCAR-4 ovarian; -1.47% (active) in the assay on SK-OV-3 ovarian; 37.5% in the assay with IGROV1 ovarian; 7.03% (active) in the assay on OVCAR-3 ovarian. The growth was 7.56% (active) with HS 578T breast and -14.8% (active) in the assay on NCI/ADR-RES ovarian.

Take `C=CC[n+]1cccc2c3ccccc3ccc21`: the growth in the assay on SK-MEL-2 melanoma was 63.3%; in the assay on EKVX NSCLC, 23.7%; in the assay with SN12C renal it was 8.67% (active); with UO-31 renal, 56.5%; with TK-10 renal it was 67.1%; in the assay with ACHN renal, 88%. For the same molecule, the growth in the assay with CAKI-1 renal is 60.6%; in the assay on A498 renal, 48.6%; in the assay on CCRF-CEM leukemia, 47.3%; with MOLT-4 leukemia it was 47.9%; in the assay with SR leukemia, 46.5%; in the assay on RPMI-8226 leukemia, 27.6%. Further, the growth with OVCAR-8 ovarian was 41.1%; with OVCAR-5 ovarian it was 70.8%; in the assay on OVCAR-4 ovarian it was 42%; in the assay with SK-OV-3 ovarian, 77%; with IGROV1 ovarian, 72.5%; in the assay with OVCAR-3 ovarian it was 35.9%. Further, the figures for the growth with HS 578T breast and in the assay on NCI/ADR-RES ovarian were 43.7% and 97.2%, respectively.

`CCC(=O)c1c2c(c3ccc4c5ccccc5ccc4n13)C(=O)c1ccccc1C2=O`: the growth in the assay with SK-MEL-2 melanoma was 89.2%; in the assay on EKVX NSCLC, 71.2%; in the assay with SN12C renal it was 85.6%; in the assay with UO-31 renal, 59.8%; in the assay with TK-10 renal, 122%; in the assay with ACHN renal it was 83.3%. For the same molecule, the growth is 84% in the assay on CAKI-1 renal; 215% with A498 renal; 100% in the assay with CCRF-CEM leukemia; 89.6% in the assay on MOLT-4 leukemia; 71.8% in the assay on SR leukemia; 95.8% in the assay on RPMI-8226 leukemia. In addition, the growth in the assay on OVCAR-8 ovarian was 96.1%; in the assay with OVCAR-5 ovarian, 122%; in the assay with OVCAR-4 ovarian, 88.2%; in the assay with SK-OV-3 ovarian, 105%; with IGROV1 ovarian, 75.6%; in the assay with OVCAR-3 ovarian, 75.9%. In addition, the growth in the assay with HS 578T breast was 96.7%; in the assay on NCI/ADR-RES ovarian, 90.8%.

With `COc1c(B(O)O)cccc1-c1nc2ccc3cn[nH]c3c2c2c1CCCC2`, the growth in the assay on SK-MEL-2 melanoma was 108%; in the assay on EKVX NSCLC, 49.3%; with SN12C renal it was 50.6%; with UO-31 renal, 23.6%; in the assay on TK-10 renal, 12%; with ACHN renal, 27.3%. Moreover, the growth with CAKI-1 renal is -11.3% (active); in the assay with A498 renal, -2.36% (active); with CCRF-CEM leukemia, 39.6%; in the assay with MOLT-4 leukemia, 47.7%; with SR leukemia, 71.8%; with RPMI-8226 leukemia, 45.8%. For the same molecule, the growth is 48.4% in the assay on OVCAR-8 ovarian; 76.1% in the assay with OVCAR-5 ovarian; 77.3% in the assay on OVCAR-4 ovarian; 25.3% with SK-OV-3 ovarian; 57.9% in the assay with IGROV1 ovarian; 57% in the assay with OVCAR-3 ovarian. In addition, the growth in the assay with HS 578T breast is -17.9% (active); with NCI/ADR-RES ovarian it was 65.2%.

Consider `COc1ccc(/C=C/c2nc3ccccc3c(=O)n2CC(=O)Nc2ccccc2)cc1`, for which the growth in the assay on SK-MEL-2 melanoma was 81.2%; with EKVX NSCLC, 63.1%; with SN12C renal it was 8.23% (active); in the assay on UO-31 renal, -33% (active); in the assay with TK-10 renal it was -9.9% (active); in the assay on ACHN renal it was -60% (active). In addition, the growth is 35.1% with CAKI-1 renal; -43% (active) in the assay with A498 renal; 88.3% in the assay on CCRF-CEM leukemia; 86.7% in the assay with MOLT-4 leukemia; 54.7% in the assay on SR leukemia; 81.8% in the assay with RPMI-8226 leukemia. Also, the growth was 43.6% in the assay on OVCAR-8 ovarian; 60.6% in the assay with OVCAR-5 ovarian; 0.985% (active) with OVCAR-4 ovarian; 44.9% in the assay with SK-OV-3 ovarian; 49.9% in the assay with IGROV1 ovarian; 49.3% in the assay with OVCAR-3 ovarian. In addition, the growth in the assay with HS 578T breast was 9.93% (active); with NCI/ADR-RES ovarian it was 36.8%.

In the case of `c1ccc(CSc2nnc(-c3ccc4nc(-c5ccccc5)[nH]c4c3)o2)cc1`, the growth with SK-MEL-2 melanoma is 57.5%; in the assay on EKVX NSCLC, 57.3%; in the assay with SN12C renal, -48.3% (active); in the assay on UO-31 renal, 40.6%; in the assay with TK-10 renal, -2.54% (active); with ACHN renal it was 1.16% (active). For the same molecule, the growth with CAKI-1 renal is -44.9% (active); in the assay on A498 renal, -8.46% (active); in the assay on CCRF-CEM leukemia, 73.8%; in the assay with MOLT-4 leukemia it was 58.2%; in the assay on SR leukemia, 63.6%; with RPMI-8226 leukemia, 36.7%. The growth is -23.2% (active) with OVCAR-8 ovarian; 75.3% in the assay on OVCAR-5 ovarian; -43.7% (active) with OVCAR-4 ovarian; 87% in the assay with SK-OV-3 ovarian; 63.6% in the assay on IGROV1 ovarian; 27.4% in the assay with OVCAR-3 ovarian. For the same molecule, the growth is -1.88% (active) with HS 578T breast and -40.3% (active) with NCI/ADR-RES ovarian.

In the case of `N#Cc1ccc(C(=O)NNC(=O)CSc2nc3sc4c(c3c(=O)n2-c2ccc(Cl)cc2)CCCC4)cc1`, the growth with SK-MEL-2 melanoma is 94.2%; in the assay with EKVX NSCLC, 54.3%; with SN12C renal, 41.7%; with UO-31 renal, 42.7%; in the assay on TK-10 renal it was 115%; with ACHN renal it was 71.2%. For the same molecule, the growth in the assay with CAKI-1 renal is 53.1%; in the assay with A498 renal, 89.2%; in the assay with CCRF-CEM leukemia, 48.9%; in the assay with MOLT-4 leukemia it was 46.3%; with SR leukemia, 47.6%; in the assay on RPMI-8226 leukemia, 54.6%. In addition, the growth in the assay with OVCAR-8 ovarian was 34.4%; with OVCAR-5 ovarian it was 31.9%; in the assay on OVCAR-4 ovarian, 73.8%; in the assay with SK-OV-3 ovarian it was 72.7%; in the assay on IGROV1 ovarian, 30.7%; in the assay on OVCAR-3 ovarian, 91.8%. Also, the growth in the assay on HS 578T breast was 59.4%; with NCI/ADR-RES ovarian, 67.3%.

The record behind these values is PubChem BioAssay (NCI).
